The values below come from PubChem BioAssay (EPA / NIEHS).

The source made the active and inactive calls. How the source made its calls: active means hit-call score of the fitted dose curve at least 0.9, where 1 is the maximum; inactive means score below 0.9.

As usually defined, the AC50 is the concentration giving half of the maximal activity seen.

What all share (conditions): mRNA level, 48 h; actives raise or lower the signal
Read-out in assay [1]: Heat shock 70 kDa protein 1 (HSPA1A), gene 3303
In words: LTEA_HepaRG_HSPA1A: Life Technologies and Expression Analysis (LTEA) Assay for Heat shock 70 kDa protein 1 (HSPA1A) using HepaRG (AID 2283502). The essentials: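 HSPA1A induction in human HepaRG liver cells is measured after 48 h of chemical treatment (100 uM maximum, 0.5% DMSO vehicle). Expression comes from qRT-PCR normalized to endogenous controls.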

Read-out in assay [2]: Hypoxia-inducible factor 1-alpha (Homo sapiens) (UniProt Q16665)
In words: LTEA_HepaRG_HIF1A: Life Technologies and Expression Analysis (LTEA) Assay for Hypoxia-inducible factor 1 (HIF1A) Trancription factor using HepaRG (AID 2283503).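 Further: HIF1A transcript by TaqMan qRT-PCR normalized to ACTB GAPDH and POLR2A.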 The procedure, abridged:
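HepaRG, 48 h exposure, 8-pt half-log series from 100 uM, 0.5% DMSO vehicle, duplicates. Readout: HIF1A transcript by qRT-PCR (Fluidigm array), housekeeping-normalised. Bidirectional curve fit vs DMSO baseline.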

Read-out in assay [3]: 3-Hydroxy-3-Methylglutaryl-CoA Synthase 2 (HMGCS2), HMGCS2 (gene 3158)
In words: LTEA_HepaRG_HMGCS2: Life Technologies and Expression Analysis (LTEA) Assay for 3-Hydroxy-3-Methylglutaryl-CoA Synthase 2 (HMGCS2) using HepaRG (AID 2283504). The essentials:
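This steatosis marker was read as HMGCS2 mRNA change in HepaRG cells treated 48 h with up to 100 uM chemical. Normalisation used housekeeping genes; activity in either direction was fitted relative to 0.5% DMSO vehicle.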

Read-out in assay [4]: HGF (gene 3082)
Briefly: LTEA_HepaRG_HGF: Life Technologies and Expression Analysis (LTEA) Assay for Hepatocyte Growth Facto (HGF) using HepaRG (AID 2283505). The essentials:
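Using HepaRG monolayers kept in 0.5% DMSO, chemicals were tested in duplicate over eight half-log concentrations from 100 uM for 48 h. Endpoint: HGF mRNA change relative to DMSO, normalized to ACTB/GAPDH/POLR2A.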

Read-out in assay [5]: Insulin Like Growth Factor 1 (IGF1), IGF1 (gene 3479)
Briefly: LTEA_HepaRG_IGF1: Life Technologies and Expression Analysis (LTEA) Assay for Insulin Like Growth Factor 1 (IGF1) using HepaRG (AID 2283506). The essentials: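 Using human HepaRG liver cells, IGF1 transcript induction or suppression is measured 48 h after dosing across eight concentrations capped at 100 uM. Values derive from bidirectional concentration-response fitting with DMSO as baseline.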

Read-out in assay [6]: Intercellular Adhesion Molecule 1 (ICAM1), ICAM1 (gene 3383)
Briefly: LTEA_HepaRG_ICAM1: Life Technologies and Expression Analysis (LTEA) Assay for Intercellular Adhesion Molecule 1 (ICAM1) using HepaRG (AID 2283507). The procedure, abridged:
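Using the human liver line HepaRG, compounds are tested in duplicate over 48 h at concentrations up to 100 uM. Expression is determined by TaqMan qRT-PCR, normalized to endogenous controls, and analysed relative to 0.5% DMSO vehicle.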

Read-out in assay [7]: Insulin-like growth factor-binding protein 1 (IGFBP1), IGFBP1 (gene 3484)
Briefly: LTEA_HepaRG_IGFBP1: Life Technologies and Expression Analysis (LTEA) Assay for Insulin-like growth factor-binding protein 1 (IGFBP1) using HepaRG (AID 2283508). The essentials:
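HepaRG, 48 h, 8 conc. (max 100 uM, half-log), duplicates, 0.5% DMSO. Readout: TaqMan qRT-PCR, ACTB/GAPDH/POLR2A normalisation. Fit: bidirectional vs DMSO.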

Read-out in assay [8]: Interleukin 6 (IL6), IL6 (gene 3569)
Briefly: LTEA_HepaRG_IL6: Life Technologies and Expression Analysis (LTEA) Assay for Interleukin 6 (IL6) using HepaRG (AID 2283509). The essentials: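 HepaRG, ~100,000 cells/well, 48 h pre-culture; serum-free induction medium; cmpd 8-pt half-log from 100 uM, 0.5% DMSO, duplicate, 48 h. Lysis in RLT, TaqMan qRT-PCR; gain or loss vs DMSO.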

Read-out in assay [9]: Interleukin 6 Receptor (IL6R), IL6R (gene 3570)
In words: LTEA_HepaRG_IL6R: Life Technologies and Expression Analysis (LTEA) Assay for Interleukin 6 Receptor (IL6R) using HepaRG (AID 2283510).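 On AC50: differentiated human HepaRG liver cells in serum-free induction medium; TaqMan qRT-PCR signal normalized to ACTB GAPDH and POLR2A housekeeping genes.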 The procedure, abridged: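 Concentration-response in human liver HepaRG cells: eight concentrations from 100 uM downward by half-logs, 48 h exposure, 0.5% DMSO vehicle. IL6R mRNA change measured by qRT-PCR and fitted in both directions relative to vehicle.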

Read-out in assay [10]: Potassium channel subfamily K member 1 (KCNK1), KCNK1 (gene 3775)
Briefly: LTEA_HepaRG_KCNK1: Life Technologies and Expression Analysis (LTEA) Assay for Potassium channel subfamily K member 1 (KCNK1) using HepaRG (AID 2283511). The procedure, abridged: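 Gain or loss of KCNK1 mRNA is the read-out, quantified by qRT-PCR against three housekeeping genes after 48 h chemical treatment of human HepaRG liver cells. Concentrations ran from 100 uM downward in half-log steps, vehicle 0.5% DMSO.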

Read-out in assay [11]: Keratin 19 (KRT19), KRT19 (gene 3880)
Briefly: LTEA_HepaRG_KRT19: Life Technologies and Expression Analysis (LTEA) Assay for Keratin 19 (KRT19) using HepaRG (AID 2283512). The essentials: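 Readout is qRT-PCR of KRT19 mRNA, normalized to ACTB, GAPDH and POLR2A, from HepaRG cells treated 48 h with eight-point half-log dilutions topping at 100 uM. Activity in either direction is scored relative to 0.5% DMSO vehicle.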

Read-out in assay [12]: JUN Transcription Factor, JUN (gene 3725)
In words: LTEA_HepaRG_JUN: Life Technologies and Expression Analysis (LTEA) Assay for JUN Transcription Factor using HepaRG (AID 2283513). The essentials: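 Human HepaRG liver cells receive test chemicals in 0.5% DMSO for 48 h across an eight-point range topping at 100 uM. Expression changes in JUN are scored in both directions against the DMSO vehicle.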

Read-out in assay [13]: Lipase C (LIPC), LIPC (gene 3990)
Briefly: LTEA_HepaRG_LIPC: Life Technologies and Expression Analysis (LTEA) Assay for Lipase C (LIPC) using HepaRG (AID 2283514). The procedure, abridged: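 Read-out is LIPC transcript level by TaqMan qRT-PCR, normalized to three housekeeping genes, after 48 h chemical treatment of human HepaRG liver cells. Curves span eight concentrations topping at 100 uM; activity in either direction scored relative to 0.5% DMSO.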

Read-out in assay [14]: Lipoprotein lipase (LPL), LPL (gene 4023)
In words: LTEA_HepaRG_LPL: Life Technologies and Expression Analysis (LTEA) Assay for Lipoprotein lipase (LPL) using HepaRG (AID 2283515). The procedure, abridged: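 Read-out is LPL transcript level by qRT-PCR, normalized to three housekeeping genes and fitted bidirectionally against the DMSO control. Human HepaRG cells received chemicals for 48 h at up to 100 uM.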

Read-out in assay [15]: MicroRNA 122 (MIR122), gene 406906
Briefly: LTEA_HepaRG_MIR122: Life Technologies and Expression Analysis (LTEA) Assay for MicroRNA 122 (MIR122) using HepaRG (AID 2283516). Further: the transcript read is the microRNA miR-122. The procedure, abridged: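 HepaRG, 48 h exposure, 8-pt half-log from 100 uM, 0.5% DMSO; TaqMan qRT-PCR; bidirectional fit vs DMSO.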

Read-out in assay [16]: matrix metalloproteinase-10 (MMP10), MMP10 (gene 4319)
Briefly: LTEA_HepaRG_MMP10: Life Technologies and Expression Analysis (LTEA) Assay for matrix metalloproteinase-10 (MMP10) using HepaRG (AID 2283517). The procedure, abridged:
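Gain or loss of MMP10 mRNA is fitted relative to the 0.5% DMSO vehicle. The human hepatic line HepaRG receives a 48-hour serum-free exposure, in duplicate, with a maximum concentration of 100 uM.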

Read-out in assay [17]: MYC, MYC (gene 4609)
Briefly: LTEA_HepaRG_MYC: Life Technologies and Expression Analysis (LTEA) Assay for MYC using HepaRG (AID 2283518). The procedure, abridged: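 Expression changes were scored by TaqMan qRT-PCR with ACTB, GAPDH and POLR2A normalization. Cultures in serum-free induction medium received duplicate 8-point concentration series, highest 100 uM, for 48 h; DMSO (0.5%) served as baseline.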

Read-out in assay [18]: matrix metalloproteinase-3 (MMP3), MMP3 (gene 4314)
In words: LTEA_HepaRG_MMP3: Life Technologies and Expression Analysis (LTEA) Assay for matrix metalloproteinase-3 (MMP3) using HepaRG (AID 2283519). The procedure, abridged:
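HepaRG, human; 48 h dosing, 8 conc. (max 100 uM, half-log), duplicate, 0.5% DMSO. Readout: MMP3 transcript by Fluidigm TaqMan qRT-PCR, ACTB/GAPDH/POLR2A-normalised. Gain or loss fitted vs DMSO.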

Read-out in assay [19]: Paternally Expressed 10 (PEG10), PEG10 (gene 23089)
In words: LTEA_HepaRG_PEG10: Life Technologies and Expression Analysis (LTEA) Assay for Paternally Expressed 10 (PEG10) using HepaRG (AID 2283520).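 On AC50: differentiated HepaRG human liver cells in serum-free induction medium with 0.5% DMSO; PEG10 transcript by qRT-PCR normalised to ACTB GAPDH and POLR2A.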 The procedure, abridged:
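Chemicals tested on HepaRG cells for 48 h, highest concentration 100 uM. PEG10 expression assessed by qRT-PCR relative to DMSO control.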

Hypoxia-inducible factor 1-alpha (Homo sapiens), sequence (Q16665 whole entry, looked up): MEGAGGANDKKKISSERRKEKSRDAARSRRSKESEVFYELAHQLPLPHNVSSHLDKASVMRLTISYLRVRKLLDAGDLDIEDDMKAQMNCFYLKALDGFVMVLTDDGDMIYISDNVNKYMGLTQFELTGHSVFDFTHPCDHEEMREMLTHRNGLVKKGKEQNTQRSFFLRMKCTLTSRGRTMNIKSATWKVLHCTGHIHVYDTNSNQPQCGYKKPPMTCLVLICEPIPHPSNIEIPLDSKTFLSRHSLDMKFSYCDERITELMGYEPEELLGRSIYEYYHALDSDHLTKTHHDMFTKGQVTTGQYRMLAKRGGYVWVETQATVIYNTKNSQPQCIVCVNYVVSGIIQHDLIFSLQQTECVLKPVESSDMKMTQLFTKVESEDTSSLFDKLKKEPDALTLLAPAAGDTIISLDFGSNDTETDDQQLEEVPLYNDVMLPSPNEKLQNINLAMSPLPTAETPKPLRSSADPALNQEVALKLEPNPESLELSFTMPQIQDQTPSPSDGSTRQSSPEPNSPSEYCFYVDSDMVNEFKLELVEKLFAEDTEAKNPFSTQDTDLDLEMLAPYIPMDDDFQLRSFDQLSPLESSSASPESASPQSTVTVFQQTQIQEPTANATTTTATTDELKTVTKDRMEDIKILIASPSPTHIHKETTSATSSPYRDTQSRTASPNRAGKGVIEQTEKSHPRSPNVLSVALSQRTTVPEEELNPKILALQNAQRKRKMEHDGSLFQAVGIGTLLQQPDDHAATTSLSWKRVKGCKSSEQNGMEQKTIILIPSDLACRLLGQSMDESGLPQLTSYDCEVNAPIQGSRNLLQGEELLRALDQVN

On to `O=C(O)COc1nc(Cl)c(Cl)cc1Cl`, for which the compound was classed as inactive in assay [1], in assay [2], in [3], in [4], in [5] and in assay [6]. Also, the compound was called inactive in [7], in [8], in assay [9], in [10], in assay [11] and in assay [12]. In addition, the compound was called inactive in assay [13], in [14], in [15], in assay [16], in assay [17] and in [18]. Besides, the AC50 in assay [19] is 3.29 µM (active).

Consider `CCOc1cc(Oc2ccc(C(F)(F)F)cc2Cl)ccc1[N+](=O)[O-]`, for which the outcome in assay [1], in assay [2], in [8], in assay [9], in assay [12] and in [18] was inactive. Moreover, the AC50 in [3] is 41.9 µM (active); in [5], 50 µM (active); in assay [6], 50 µM (active); in assay [7] it was 68.8 µM (active); in assay [10], 30 µM (active); in assay [11], 33.8 µM (active). Further, the AC50 in [13] was 34.9 µM (active); in [14] it was 21.4 µM (active); in [15], 37 µM (active); in assay [16], 50 µM (active); in assay [17], 28.4 µM (active); in assay [19] it was 24.9 µM (active).

For the compound `COC(=O)c1ccccc1C(=O)OC`, the call in assay [1], in [2], in assay [3], in assay [4], in assay [5] and in assay [6] was inactive. In addition, the result in [7], in [8], in [9], in assay [10], in [11] and in assay [12] was inactive. Besides, the result in assay [13], in assay [14], in [15], in [16], in assay [17] and in assay [18] was inactive. Besides, the result in [19] was inactive.

`N#Cc1nn(-c2c(Cl)cc(C(F)(F)F)cc2Cl)c(N)c1S(=O)C(F)(F)F` (stereo not drawn): the AC50 is 11.9 µM (active) in [1]; 79.5 µM (active) in assay [2]; 38.3 µM (active) in assay [3]; 90.3 µM (active) in [4]; 13.4 µM (active) in assay [5]; 47.7 µM (active) in assay [7]. Further, the AC50 in assay [8] was 44.8 µM (active); in [9], 91.4 µM (active); in assay [11] it was 12.6 µM (active); in assay [12], 50.2 µM (active); in assay [13], 42.6 µM (active); in assay [14], 31.3 µM (active). Also, the AC50 in [15] is 59.2 µM (active); in assay [16], 30.7 µM (active); in [17], 35.1 µM (active); in assay [18], 50.2 µM (active); in assay [19] it was 23.6 µM (active). Besides, the result in assay [6] and in [10] was inactive.

As for `CCc1nn(C)c(C(=O)NCc2ccc(C(C)(C)C)cc2)c1Cl`, the concentration at half-maximal activity (AC50) in assay [1] was 9.92 µM (active); in [3] it was 8.88 µM (active); in assay [4], 78.6 µM (active); in [5] it was 0.782 µM (active); in [6] it was 2.34 µM (active); in [7], 2.34 µM (active). Moreover, the AC50 is 1.37 µM (active) in assay [8]; 9.92 µM (active) in [10]; 0.616 µM (active) in assay [11]; 0.58 µM (active) in [13]; 2.22 µM (active) in assay [14]; 1.85 µM (active) in assay [15]. Further, the concentration at half-maximal activity (AC50) in assay [16] was 26.5 µM (active); in assay [17], 5.39 µM (active); in assay [19], 0.484 µM (active). For the same compound, the result in assay [2], in assay [9], in assay [12] and in assay [18] was inactive.

On to `OC(c1ccc(Cl)cc1)(c1cncnc1)c1ccccc1Cl` (stereo not drawn), for which the call in assay [1], in assay [2], in assay [9], in assay [11], in assay [12] and in assay [18] was inactive. The AC50 in [3] is 82 µM (active); in assay [4], 62 µM (active); in assay [5], 37.3 µM (active); in assay [6], 74.3 µM (active); in assay [7], 71.9 µM (active); in assay [8], 73 µM (active). In addition, the AC50 is 50 µM (active) in assay [10]; 85.7 µM (active) in assay [13]; 50 µM (active) in assay [14]; 73.2 µM (active) in assay [15]; 58.9 µM (active) in assay [16]; 80.4 µM (active) in assay [17]. Moreover, the AC50 in [19] was 5.86 µM (active).
